Laboratory results: PubChem BioAssay (NCATS)
Inconclusive results are not listed. The source made the active and inactive calls. Calls come from the whole dose curve; as a rule, active = well fitted curve in the direction sought with a large enough effect; inconclusive = small, poorly fitted or top-dose-only effect, or another doubt; inactive = no such curve, though single readings can be large; an effect the other way counts as inactive or inconclusive.

How the values were obtained:
[1] = biological target: ATP-dependent 6-phosphofructokinase (Trypanosoma brucei brucei) (UniProt O15648); experiment: qHTS Assay to Find Inhibitors of T. brucei phosphofructokinase: hit validation (AID 492961);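 note: luminescence reports ADP formed as PFK phosphorylates fructose-6-phosphate with ATP; % is set by controls: 0 for no effect and ±100 for the full control effect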
In short: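 Compounds titrated; %activity normalized to 0x and 1x enzyme controls, curve-fitted. Readout: ADP-Glo luminescence after 45 min room-temperature reaction of 1.25 nM PFK, 0.1 mM ATP, 0.5 mM F6P, pH 8.0.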

[2] = qHTS profiling for inhibitors of Plasmodium falciparum proliferation (AID 504749); note: potency is the fitted concentration of half-maximal effect;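 for activity, negative = inhibition: 0% = DMSO vehicle and full inhibition = artemisinin control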; for all read-outs here: nearly all actives have a fitted effect of over 60% in size; conditions: P. falciparum in erythrocytes, SYBR Green DNA, 72 h; for activity, negative = inhibition: at 28.7 µM (top of the series)
In short: (§1)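 SYBR Green fluorescence (ex 485 nm, em 535 nm) reports parasite DNA after 72 h compound exposure of infected red cells at 0.3% parasitemia, 2.5% hematocrit; signal normalized to 0.29 uM artemisinin and vehicle wells.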

3D7 = experiment: as above; conditions: P. falciparum in erythrocytes, SYBR Green DNA, 72 h; series mostly up to 28.7 µM
In short: as §1

ATS189 = experiment: as above; conditions: P. falciparum in erythrocytes, SYBR Green DNA, 72 h; series mostly up to 28.7 µM
In short: as §1

ATS95 = experiment: as above; conditions: P. falciparum in erythrocytes, SYBR Green DNA, 72 h; series mostly up to 28.7 µM
In short: as §1

C2A = experiment: as above; conditions: P. falciparum in erythrocytes, SYBR Green DNA, 72 h; series mostly up to 28.7 µM
In short: as §1

CP185 = experiment: as above; conditions: P. falciparum in erythrocytes, SYBR Green DNA, 72 h; series mostly up to 28.7 µM
In short: as §1

CP191 = experiment: as above; conditions: P. falciparum in erythrocytes, SYBR Green DNA, 72 h; series mostly up to 28.7 µM
In short: as §1

CP217 = experiment: as above; conditions: P. falciparum in erythrocytes, SYBR Green DNA, 72 h; series mostly up to 28.7 µM
In short: as §1

CP238 = experiment: as above; conditions: P. falciparum in erythrocytes, SYBR Green DNA, 72 h; series mostly up to 28.7 µM
In short: as §1

CP250 = experiment: as above; conditions: P. falciparum in erythrocytes, SYBR Green DNA, 72 h; series mostly up to 28.7 µM
In short: as §1

CP252 = experiment: as above; conditions: P. falciparum in erythrocytes, SYBR Green DNA, 72 h; series mostly up to 28.7 µM
In short: as §1

CP256 = experiment: as above; conditions: P. falciparum in erythrocytes, SYBR Green DNA, 72 h; series mostly up to 28.7 µM
In short: as §1

CP262 = experiment: as above; conditions: P. falciparum in erythrocytes, SYBR Green DNA, 72 h; series mostly up to 28.7 µM
In short: as §1

CP265 = experiment: as above; conditions: P. falciparum in erythrocytes, SYBR Green DNA, 72 h; series mostly up to 28.7 µM
In short: as §1

CP286 = experiment: as above; conditions: P. falciparum in erythrocytes, SYBR Green DNA, 72 h; series mostly up to 28.7 µM
In short: as §1

DFO2036 = experiment: as above; conditions: P. falciparum in erythrocytes, SYBR Green DNA, 72 h; series mostly up to 28.7 µM
In short: as §1

Dd2 = experiment: as above; conditions: P. falciparum in erythrocytes, SYBR Green DNA, 72 h; series mostly up to 28.7 µM
In short: as §1

HB3 = experiment: as above; conditions: P. falciparum in erythrocytes, SYBR Green DNA, 72 h; series mostly up to 28.7 µM
In short: as §1

P94_40 = experiment: as above; conditions: P. falciparum in erythrocytes, SYBR Green DNA, 72 h; series mostly up to 28.7 µM
In short: as §1

Chain of ATP-dependent 6-phosphofructokinase (Trypanosoma brucei brucei) (O15648 whole entry, looked up): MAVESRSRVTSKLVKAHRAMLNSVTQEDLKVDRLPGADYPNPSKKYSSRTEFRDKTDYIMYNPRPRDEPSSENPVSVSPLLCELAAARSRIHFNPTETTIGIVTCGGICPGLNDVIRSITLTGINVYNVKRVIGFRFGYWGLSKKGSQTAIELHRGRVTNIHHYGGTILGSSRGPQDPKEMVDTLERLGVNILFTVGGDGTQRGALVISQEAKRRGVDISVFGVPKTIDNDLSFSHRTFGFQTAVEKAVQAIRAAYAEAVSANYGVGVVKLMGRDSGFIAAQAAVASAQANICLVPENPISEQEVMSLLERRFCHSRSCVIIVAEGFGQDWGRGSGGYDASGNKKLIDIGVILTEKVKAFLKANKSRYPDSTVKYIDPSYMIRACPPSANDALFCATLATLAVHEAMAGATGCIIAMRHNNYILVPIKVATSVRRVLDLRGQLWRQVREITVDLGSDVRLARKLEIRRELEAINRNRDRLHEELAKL

NC(=O)OC[C@@H]1[C@H](NC(=O)/C(=N/OCC(=O)O)c2csc(N)n2)C(=O)N1S(=O)(=O)O
inactive: Potency [1] | activity, negative = inhibition ([2]; parasite line A) -1.72% | activity, negative = inhibition ([2]; parasite line B) 1.04% | Potency (3D7) | Potency (ATS189) | Potency (ATS95) | Potency (C2A) | Potency (CP185) | Potency (CP191) | Potency (CP217) | Potency (CP238) | Potency (CP250) | Potency (CP252) | Potency (CP256) | Potency (CP262) | Potency (CP265) | Potency (CP286) | Potency (DFO2036) | Potency (Dd2) | Potency (HB3) | Potency (P94_40)

CC1(C(=O)O)CCC2(C)CCC3(C)C(=CC(=O)C4C5(C)CCC(O)C(C)(C)C5CCC43C)C2C1 (centres undefined)
inactive: Potency [1] | activity, negative = inhibition ([2]; parasite line A) 8.05% | activity, negative = inhibition ([2]; parasite line B) 1.81% | Potency (3D7) | Potency (ATS189) | Potency (ATS95) | Potency (C2A) | Potency (CP185) | Potency (CP191) | Potency (CP217) | Potency (CP238) | Potency (CP250) | Potency (CP252) | Potency (CP256) | Potency (CP262) | Potency (CP265) | Potency (CP286) | Potency (DFO2036) | Potency (Dd2) | Potency (HB3) | Potency (P94_40)

CCC(=O)O[C@]1(C(=O)CCl)[C@@H](C)CC2C3C[C@H](F)C4=CC(=O)C=CC4(C)[C@@]3(F)C(O)CC21C (some centres undefined)
inactive: Potency [1]
active: Potency ([2]; parasite line A) 12.6 µM | Potency ([2]; parasite line B) 11.2 µM | Potency (3D7) 11.2 µM | Potency (ATS189) 10 µM | Potency (ATS95) 6.31 µM | Potency (C2A) 12.6 µM | Potency (CP185) 11.2 µM | Potency (CP191) 7.94 µM | Potency (CP217) 7.94 µM | Potency (CP238) 8.91 µM | Potency (CP250) 12.6 µM | Potency (CP252) 8.91 µM | Potency (CP256) 11.2 µM | Potency (CP262) 9.53 µM | Potency (CP265) 8.91 µM | Potency (CP286) 10 µM | Potency (DFO2036) 11.2 µM | Potency (Dd2) 7.94 µM | Potency (HB3) 12.6 µM | Potency (P94_40) 8.91 µM

C/C(=C(/CCO)SS/C(CCO)=C(\C)N(C=O)Cc1cnc(C)nc1N)N(C=O)Cc1cnc(C)nc1N
inactive: Potency [1] | activity, negative = inhibition ([2]; parasite line A) -6.53% | activity, negative = inhibition ([2]; parasite line B) -3.11% | Potency (3D7) | Potency (ATS189) | Potency (ATS95) | Potency (C2A) | Potency (CP185) | Potency (CP191) | Potency (CP217) | Potency (CP238) | Potency (CP250) | Potency (CP252) | Potency (CP256) | Potency (CP262) | Potency (CP265) | Potency (CP286) | Potency (DFO2036) | Potency (Dd2) | Potency (HB3) | Potency (P94_40)

CC1(Cn2ccnn2)[C@H](C(=O)O)N2C(=O)C[C@H]2S1(=O)=O (some centres undefined)
inactive: Potency [1] | activity, negative = inhibition ([2]; parasite line A) 4.59% | activity, negative = inhibition ([2]; parasite line B) 0.438% | Potency (3D7) | Potency (ATS189) | Potency (ATS95) | Potency (C2A) | Potency (CP185) | Potency (CP191) | Potency (CP217) | Potency (CP238) | Potency (CP250) | Potency (CP252) | Potency (CP256) | Potency (CP262) | Potency (CP265) | Potency (CP286) | Potency (DFO2036) | Potency (Dd2) | Potency (HB3) | Potency (P94_40)

CC1C(=O)C(=O)C=CN1C (centres undefined)
inactive: Potency [1] | activity, negative = inhibition ([2]; parasite line A) 3.53% | activity, negative = inhibition ([2]; parasite line B) 9.14% | Potency (3D7) | Potency (ATS189) | Potency (ATS95) | Potency (C2A) | Potency (CP185) | Potency (CP191) | Potency (CP217) | Potency (CP238) | Potency (CP250) | Potency (CP252) | Potency (CP256) | Potency (CP262) | Potency (CP265) | Potency (CP286) | Potency (DFO2036) | Potency (Dd2) | Potency (HB3) | Potency (P94_40)

CC(CCC(=O)O)C1CCC2C3C(=O)C[C@@H]4CC(=O)CC[C@@]4(C)C3CC(=O)[C@]12C (some centres undefined)
inactive: Potency [1] | activity, negative = inhibition ([2]; parasite line A) -3.83% | activity, negative = inhibition ([2]; parasite line B) 1.51% | Potency (3D7) | Potency (ATS189) | Potency (ATS95) | Potency (C2A) | Potency (CP185) | Potency (CP191) | Potency (CP217) | Potency (CP238) | Potency (CP250) | Potency (CP252) | Potency (CP256) | Potency (CP262) | Potency (CP265) | Potency (CP286) | Potency (DFO2036) | Potency (Dd2) | Potency (HB3) | Potency (P94_40)

CC(=O)OC1C([N+]2(C)CCCCC2)C[C@H]2C3CC[C@H]4C[C@H](OC(C)=O)C([N+]5(C)CCCCC5)CC4(C)C3CCC12C (some centres undefined)
inactive: Potency [1] | activity, negative = inhibition ([2]; parasite line A) -25% | activity, negative = inhibition ([2]; parasite line B) 8.8% | Potency (3D7) | Potency (ATS189) | Potency (ATS95) | Potency (C2A) | Potency (CP185) | Potency (CP191) | Potency (CP217) | Potency (CP238) | Potency (CP250) | Potency (CP252) | Potency (CP256) | Potency (CP262) | Potency (CP265) | Potency (CP286) | Potency (DFO2036) | Potency (Dd2) | Potency (HB3) | Potency (P94_40)

C=C1NC(=O)c2cc(CN(C)c3ccc(C(=O)N[C@@H](CCC(=O)O)C(=O)O)s3)ccc2N1
inactive: Potency [1] | activity, negative = inhibition ([2]; parasite line A) 2.89% | activity, negative = inhibition ([2]; parasite line B) 4.82% | Potency (3D7) | Potency (ATS189) | Potency (ATS95) | Potency (C2A) | Potency (CP185) | Potency (CP191) | Potency (CP217) | Potency (CP238) | Potency (CP250) | Potency (CP252) | Potency (CP256) | Potency (CP262) | Potency (CP265) | Potency (CP286) | Potency (DFO2036) | Potency (Dd2) | Potency (HB3) | Potency (P94_40)
